Compound activity deposited in PubChem by Sanford-Burnham Center for Chemical Genomics.
C8 TRAIL sens: sensitizes caspase-8 expressing cells to TRAIL | inhibition (viability loss, TRAIL sensitization), % at 10 µM | hit rate 1% among 360,000 | AID 624354 | NB7+C8 cells + TRAIL, ATPlite viability luminescence;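 active means compounds causing at least 50% loss of cell viability in the single-dose screen, relative to plate controls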
HIF-2a block: blocks HIF-2a reporter activity | 786-0 RCC cells HIF-2a reporter, luciferase luminescence, overnight | inhibition, % at 18.8 µM | hit rate 0.72% among 360,000;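 active means inhibition of the luminescence signal of 40% or more relative to plate controls, in a single-dose primary screen at 18.75 µM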
KKLEB tox: counter-screen for CF NF-kB inhibitors: cytotoxicity; KKLEB CF airway cells viability, ATPlite luminescence, overnight; stronger effect = lower value; cells stimulated with P. aeruginosa culture filtrate; activity change (cytotoxicity), % at 5 µM; hit rate 0.36% among 360,000; AID 602141;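 active means corrected activity change at or below -50% at 5 µM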
PPC-1+TRAIL kill: kills PPC-1 cancer cells in the presence of TRAIL. cell killing (% activity), % at 4 µM or 5 µM. PPC-1 cells + TRAIL, ATPLite viability luminescence. hit rate 0.41% among 220,000;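 active means cell killing above 50% in the first pass at 4 µM, then a duplicate retest at 5 µM averaging 50% or more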;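 further: plate controls were cells with TRAIL plus DMSO for no effect and medium-only wells lacking cells for full effect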
hiPSC survival: enhancers of human iPSC single-cell survival; survival enhancement, % at 20 µM; AID 602274; hit rate 0.044% among 360,000; hiPSC single-cell survival, ATPlite luminescence; 100% = ROCK inhibitor wells, 0% = DMSO; in the data active means survival enhancement above about 18%;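 further: cells exposed to compounds for 16 hours before the ATP read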
CF NFkB block: inhibitors of cystic fibrosis induced NF-kB; inhibition, % at 5 µM; hit rate 0.86% among 360,000; KKLEB NF-kB-GFP reporter, PAF-induced, GFP fluorescence overnight;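 active means at least 50% inhibition at 5 µM, scaled per plate between neutral and stimulator controls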;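 further: PAF is a Pseudomonas aeruginosa culture filtrate used as stimulus; plate controls were PAF-stimulated DMSO wells for no effect and unstimulated DMSO wells for full effect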
Active calls of the source: *; · = no result given. Rows were chosen to be rich in hits. Some 2.2% of all compounds tested hit in one or more screens of this group.

SMILES	C8 TRAIL sens	HIF-2a block	KKLEB tox	PPC-1+TRAIL kill	hiPSC survival	CF NFkB block
O=C1C=CC2(C=C1)O[C@H](Cc1ccccc1)[C@@H](Cc1ccccc1)O2	94.7*	92.4*	-98.2*	·	-1.8	95.6*
CCN(CC)S(=O)(=O)c1cccc(-n2c(O)c(C=Nc3ccccc3C(=O)O)c3ccccc3c2=O)c1	-18.2	3.0	33.6	-7.5	-0.3	91.3*
Cc1ccc2c(c1)c(C1=c3ccccc3=NC1=O)c(O)n2C	5.0	42.3*	-14.6	·	-0.2	52.9*
O=C(OCc1ccccc1)/C(=C(\O)c1ccccc1Br)c1ccc(-c2ccccc2)cn1	7.4	-9.8	-10.9	·	-1.8	-9.0
COc1ccc(N(Cc2cc3cc(OC)ccc3[nH]c2=O)S(=O)(=O)c2ccc(NC(C)=O)cc2)cc1	19.3	11.3	-100.6*	·	-0.1	80.1*
Cc1nc2cc(-c3ccccc3)nn2c(C)c1CCC(=O)N1CCN(c2ccccn2)CC1	·	·	·	3.1	·	·
CCOCc1c(C(=O)NC2=Nc3ccccc3NC(CC)=C2C(=O)OCC)oc2ccccc12	6.7	-9.4	-98.8*	17.4	-3.4	86.2*
CN(CCOc1ccc(-c2ccn(S(=O)(=O)c3c(Cl)cccc3Cl)n2)cc1)c1ccccn1	-0.3	12.1	6.1	15.4	18.6*	1.3
CC(C)C(=O)N[C@H]1CCC2C3CC=C4C[C@@H](O)CC[C@]4(C)C3CC[C@@]21C (some centres undefined)	-6.6	-11.5	3.3	·	-2.1	8.2
NC(N)=N/N=C/c1ccc(OCc2ccccc2)c(OCc2ccccc2)c1	32.2	28.2	-53.3*	·	-0.7	45.2
O=C(O)c1cccc(S(=O)(=O)Nc2ccc([N+](=O)[O-])cc2O)c1	8.5	18.2	2.5	9.8	-0.1	-2.2
COc1ccc(/C=C/C(=O)NCC(=O)N=Nc2c(O)[nH]c3ccc([N+](=O)[O-])cc23)cc1	2.7	4.0	-44.9	·	0.7	78.4*
Nc1nc(Sc2ccc([N+](=O)[O-])c3nonc23)c2[nH]cnc2n1	75.2*	37.9	-7.4	·	-2.4	-19.1
O=C1C(Nc2ccccc2)=C/C(=N/S(=O)(=O)c2cccs2)c2ccccc21	96.5*	-4.6	-91.1*	22.5	-4.3	99.5*
Nc1nc(N)c2cc(S(=O)(=O)c3cccc(C(F)(F)F)c3)ccc2n1	73.4*	28.9	-19.4	·	-2.2	27.4
COC(=O)c1ccc(N2CCOCC2)c(NC(=O)c2ccco2)c1	-5.0	15.7	-13.4	·	0.5	-11.2
CCCn1c(N)c(C(=O)CSc2nnc(Cc3cccs3)n2C2CC2)c(=O)n(C)c1=O	-5.6	27.2	11.4	·	0.4	-3.2
Cc1cc(N2CCOCC2)ccc1/C=C\[N+](=O)[O-]	7.6	54.9*	-10.2	18.3	-6.0	54.3*
CCN(CC)S(=O)(=O)c1cccc(-c2nc3n(n2)Cc2ccccc2-3)c1	-4.4	-170.7	-4.8	2.5	1.1	-26.2
CC1(C)N=C(N)N=C(N)N1c1ccc(OCC(=O)Nc2ccccc2)c(Cl)c1	80.6*	30.9	5.3	·	-0.7	-45.3
O=C(Nc1nccs1)c1ccc(-c2ccc([N+](=O)[O-])cc2)o1	23.4	-237.0	-4.8	27.7	-0.4	-38.0
CC(C)(C)C1CCc2sc(C(=O)NNC(=O)CCl)cc2C1 (centres undefined)	88.1*	-46.8	18.8	15.4	-4.3	-9.4
CN(Cc1ccccc1)C(=O)[C@@H]1CCCN1C(=O)[C@@H]1CCCN1C(=O)c1cccs1	-15.5	-2.5	·	·	-0.3	·
CC(C)(C)C(=O)Nc1ccc(-c2csnn2)cc1	15.8	-192.4	-2.4	3.3	0.0	5.6
COc1ccc(-c2ccc3c(c2)S(=O)(=O)c2cccc(C(=O)NCCOc4ccccc4Cl)c2C3=O)cc1OC	76.2*	-15.4	-22.0	·	-2.0	-0.5
CC1CCCN(C(=O)c2ccc3ncsc3c2)C1 (centres undefined)	-9.9	1.1	8.8	·	1.2	4.5
Cc1cccc(NC(=O)CSc2cc(C(=O)c3nccn3C)c3ccccc3n2)c1	38.8	-11.2	-53.8*	-5.7	0.5	39.5
COc1ccc(C(=O)NCc2ccc3c(c2)CCO3)cc1	-10.8	-2.1	-1.5	1.3	0.2	-0.5
COC(=O)Cn1ccc(N(C)C)c(C#N)c1=O	-13.4	12.5	1.6	1.0	-0.1	11.9
O=C(CSc1ncnc2nc[nH]c12)c1ccc(Cl)cc1	74.4*	-97.6	1.1	·	2.4	16.7
